Experiments:
Test in all cases: log2 ratio of Biotin-Ahx-Ub-VS probe labelling (fragment/DMSO); higher = less target engagement (more negative = stronger competition), active = hit call of the paper (q ≤ 0.05, log2 ratio ≤ -1)
Details in all cases: compound concentration: 200 uM; treatment time: 3 h
ALG13 = target: T1, ALG13 (UniProt Q9NP73)
T1 sequence (whole entry): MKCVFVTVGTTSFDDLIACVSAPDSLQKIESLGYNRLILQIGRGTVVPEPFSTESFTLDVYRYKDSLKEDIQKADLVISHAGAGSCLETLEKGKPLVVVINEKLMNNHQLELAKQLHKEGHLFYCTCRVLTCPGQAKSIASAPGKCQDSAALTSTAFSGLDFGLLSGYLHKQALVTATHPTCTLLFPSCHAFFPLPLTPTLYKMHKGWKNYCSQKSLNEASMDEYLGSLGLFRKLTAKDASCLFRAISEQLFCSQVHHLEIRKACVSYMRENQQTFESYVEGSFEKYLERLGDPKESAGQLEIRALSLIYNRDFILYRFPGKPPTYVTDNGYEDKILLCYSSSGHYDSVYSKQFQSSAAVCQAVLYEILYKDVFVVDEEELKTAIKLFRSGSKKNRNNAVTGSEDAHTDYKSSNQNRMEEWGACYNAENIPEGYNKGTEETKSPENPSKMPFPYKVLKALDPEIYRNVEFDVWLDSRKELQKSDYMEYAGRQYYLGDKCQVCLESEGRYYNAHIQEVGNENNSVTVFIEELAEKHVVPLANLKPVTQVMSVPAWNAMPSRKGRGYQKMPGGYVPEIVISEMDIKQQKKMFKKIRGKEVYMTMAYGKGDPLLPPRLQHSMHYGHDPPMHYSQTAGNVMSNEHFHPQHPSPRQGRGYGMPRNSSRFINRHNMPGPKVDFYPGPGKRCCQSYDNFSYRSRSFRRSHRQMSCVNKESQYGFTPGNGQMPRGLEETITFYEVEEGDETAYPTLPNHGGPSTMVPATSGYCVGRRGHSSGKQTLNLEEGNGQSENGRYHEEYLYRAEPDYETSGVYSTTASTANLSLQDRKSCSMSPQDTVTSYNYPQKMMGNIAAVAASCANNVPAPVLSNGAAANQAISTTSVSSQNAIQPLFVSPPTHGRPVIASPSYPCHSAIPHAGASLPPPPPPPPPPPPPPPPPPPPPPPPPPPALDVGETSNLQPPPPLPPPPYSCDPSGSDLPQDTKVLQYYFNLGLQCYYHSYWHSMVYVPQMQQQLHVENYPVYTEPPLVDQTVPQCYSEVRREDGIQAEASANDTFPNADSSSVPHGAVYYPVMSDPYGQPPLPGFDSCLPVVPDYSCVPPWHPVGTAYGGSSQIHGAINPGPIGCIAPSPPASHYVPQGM
Summary of the method: (§1)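 Using Biotin-Ahx-Ub-VS at 0.5 µM final for 1 h, DUBs were labelled in HEK293T lysate (495 µg per sample) that had first been treated in triplicate with fragment at 200 µM or vehicle for 3 h. NeutrAvidin enrichment, LysC and trypsin digestion and diaPASEF LC-MS/MS followed. Spectronaut label-free quantities were global-median-normalised. Values are average log2 fragment/vehicle ratios by unpaired t-test, using proteins with ≥2 unique peptides.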

ATXN3 = ATXN3 (UniProt P54252)
Sequence of ATXN3 (P54252 whole entry): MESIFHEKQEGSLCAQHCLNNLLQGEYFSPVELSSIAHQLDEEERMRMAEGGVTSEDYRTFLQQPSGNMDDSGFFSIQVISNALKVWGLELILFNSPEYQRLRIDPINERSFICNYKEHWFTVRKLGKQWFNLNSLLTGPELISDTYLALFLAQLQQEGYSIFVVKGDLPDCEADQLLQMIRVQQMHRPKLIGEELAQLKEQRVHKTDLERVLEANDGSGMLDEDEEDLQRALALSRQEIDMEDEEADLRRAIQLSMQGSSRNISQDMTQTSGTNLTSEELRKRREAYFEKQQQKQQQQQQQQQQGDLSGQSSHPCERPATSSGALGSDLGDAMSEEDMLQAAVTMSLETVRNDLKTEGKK
Summary of the method: as §1

BAP1 = target: T2, BAP1 (UniProt Q92560)
T2 sequence (whole entry): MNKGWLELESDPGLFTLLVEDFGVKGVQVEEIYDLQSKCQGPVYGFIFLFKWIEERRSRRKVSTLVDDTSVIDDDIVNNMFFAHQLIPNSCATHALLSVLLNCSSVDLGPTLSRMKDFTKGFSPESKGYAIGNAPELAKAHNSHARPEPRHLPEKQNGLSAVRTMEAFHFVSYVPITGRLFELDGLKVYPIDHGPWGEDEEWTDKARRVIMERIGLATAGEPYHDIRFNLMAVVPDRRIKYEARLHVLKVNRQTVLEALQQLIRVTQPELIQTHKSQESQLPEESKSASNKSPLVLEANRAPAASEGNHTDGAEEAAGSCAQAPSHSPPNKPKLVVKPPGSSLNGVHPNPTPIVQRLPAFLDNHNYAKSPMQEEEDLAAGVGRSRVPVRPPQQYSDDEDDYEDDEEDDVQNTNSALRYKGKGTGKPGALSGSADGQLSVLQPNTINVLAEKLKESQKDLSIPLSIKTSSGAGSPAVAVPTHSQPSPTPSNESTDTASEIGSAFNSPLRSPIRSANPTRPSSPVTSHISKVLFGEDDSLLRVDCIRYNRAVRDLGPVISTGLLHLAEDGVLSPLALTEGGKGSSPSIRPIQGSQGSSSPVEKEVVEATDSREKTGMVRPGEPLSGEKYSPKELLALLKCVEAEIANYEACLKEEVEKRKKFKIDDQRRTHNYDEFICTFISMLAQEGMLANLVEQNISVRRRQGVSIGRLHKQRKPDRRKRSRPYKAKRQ
Summary of the method: as §1

EIF3F = EIF3F (UniProt O00303)
Sequence of EIF3F (O00303 whole entry): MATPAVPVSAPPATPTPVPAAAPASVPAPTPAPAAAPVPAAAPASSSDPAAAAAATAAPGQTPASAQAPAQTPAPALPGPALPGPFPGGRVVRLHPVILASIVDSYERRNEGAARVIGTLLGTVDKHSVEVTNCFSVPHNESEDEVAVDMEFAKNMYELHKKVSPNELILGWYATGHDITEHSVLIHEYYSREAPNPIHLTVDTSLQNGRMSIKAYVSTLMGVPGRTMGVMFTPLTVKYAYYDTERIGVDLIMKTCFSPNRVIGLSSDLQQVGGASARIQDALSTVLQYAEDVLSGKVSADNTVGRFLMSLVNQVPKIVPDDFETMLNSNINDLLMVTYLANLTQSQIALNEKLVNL
Summary of the method: as §1

EIF3H = EIF3H (UniProt O15372)
Sequence of EIF3H (O15372 whole entry): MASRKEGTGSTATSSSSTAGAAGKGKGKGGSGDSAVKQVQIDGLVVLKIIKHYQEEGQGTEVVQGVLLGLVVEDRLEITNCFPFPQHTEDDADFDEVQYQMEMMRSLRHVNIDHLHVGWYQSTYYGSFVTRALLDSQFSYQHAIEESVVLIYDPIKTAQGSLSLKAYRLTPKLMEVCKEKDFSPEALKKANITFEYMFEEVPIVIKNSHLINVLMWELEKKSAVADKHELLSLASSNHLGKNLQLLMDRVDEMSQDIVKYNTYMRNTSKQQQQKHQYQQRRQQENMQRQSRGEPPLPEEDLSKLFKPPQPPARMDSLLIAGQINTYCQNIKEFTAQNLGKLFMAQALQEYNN
Summary of the method: as §1

FAM105A = target: T3, FAM105A (UniProt Q9NUU6)
T3 sequence (whole entry): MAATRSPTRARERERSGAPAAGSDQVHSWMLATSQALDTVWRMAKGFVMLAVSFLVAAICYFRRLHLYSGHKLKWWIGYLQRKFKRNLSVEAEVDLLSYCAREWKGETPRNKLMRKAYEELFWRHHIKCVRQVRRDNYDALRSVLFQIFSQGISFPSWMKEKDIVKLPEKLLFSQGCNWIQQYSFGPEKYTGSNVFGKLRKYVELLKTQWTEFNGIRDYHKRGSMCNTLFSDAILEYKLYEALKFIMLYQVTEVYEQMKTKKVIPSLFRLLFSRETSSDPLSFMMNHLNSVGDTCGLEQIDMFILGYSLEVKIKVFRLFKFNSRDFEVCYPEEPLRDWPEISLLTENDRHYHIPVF
Summary of the method: as §1

OTUB1 = OTUB1 (UniProt Q96FW1)
Sequence of OTUB1 (Q96FW1 whole entry): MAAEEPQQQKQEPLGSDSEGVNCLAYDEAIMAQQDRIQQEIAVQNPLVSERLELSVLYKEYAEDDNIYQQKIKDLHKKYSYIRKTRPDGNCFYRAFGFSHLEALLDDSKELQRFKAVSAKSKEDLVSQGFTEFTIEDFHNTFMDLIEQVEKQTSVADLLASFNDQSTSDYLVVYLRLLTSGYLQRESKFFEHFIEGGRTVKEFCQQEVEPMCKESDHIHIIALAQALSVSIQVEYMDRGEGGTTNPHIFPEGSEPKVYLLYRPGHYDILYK
Summary of the method: as §1

OTUD4 = target: T4, OTUD4 (UniProt Q01804)
T4 sequence (whole entry): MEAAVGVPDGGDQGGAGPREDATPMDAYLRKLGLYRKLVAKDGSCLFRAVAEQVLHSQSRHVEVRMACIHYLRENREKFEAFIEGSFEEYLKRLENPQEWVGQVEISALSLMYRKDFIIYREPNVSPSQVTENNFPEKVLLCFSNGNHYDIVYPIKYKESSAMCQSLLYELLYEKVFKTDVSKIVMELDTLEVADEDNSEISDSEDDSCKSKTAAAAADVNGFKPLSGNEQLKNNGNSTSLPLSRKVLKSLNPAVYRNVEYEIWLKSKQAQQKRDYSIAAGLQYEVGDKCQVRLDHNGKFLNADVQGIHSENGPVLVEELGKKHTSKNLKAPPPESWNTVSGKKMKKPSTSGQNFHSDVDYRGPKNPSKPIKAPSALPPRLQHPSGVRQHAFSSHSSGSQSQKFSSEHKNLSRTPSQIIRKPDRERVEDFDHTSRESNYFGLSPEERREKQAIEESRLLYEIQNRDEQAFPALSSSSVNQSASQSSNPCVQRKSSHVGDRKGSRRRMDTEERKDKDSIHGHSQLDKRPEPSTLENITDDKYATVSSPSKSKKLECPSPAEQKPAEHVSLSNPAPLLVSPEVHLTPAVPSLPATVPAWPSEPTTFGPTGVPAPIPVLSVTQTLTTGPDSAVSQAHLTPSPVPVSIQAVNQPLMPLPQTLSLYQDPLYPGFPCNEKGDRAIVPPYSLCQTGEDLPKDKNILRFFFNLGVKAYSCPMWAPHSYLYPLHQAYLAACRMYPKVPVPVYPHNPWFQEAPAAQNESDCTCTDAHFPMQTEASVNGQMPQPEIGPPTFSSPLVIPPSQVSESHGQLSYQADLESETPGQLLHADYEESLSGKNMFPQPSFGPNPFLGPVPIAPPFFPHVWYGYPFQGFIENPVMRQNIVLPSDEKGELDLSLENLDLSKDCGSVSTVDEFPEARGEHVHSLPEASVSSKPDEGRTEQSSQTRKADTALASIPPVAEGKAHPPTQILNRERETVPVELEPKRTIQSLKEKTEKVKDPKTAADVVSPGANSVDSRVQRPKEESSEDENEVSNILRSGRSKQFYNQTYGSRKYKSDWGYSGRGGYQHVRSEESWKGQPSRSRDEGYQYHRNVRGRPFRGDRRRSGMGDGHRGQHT
Summary of the method: as §1

OTUD5 = target: T5, OTUD5 (UniProt Q96G74)
T5 sequence (whole entry): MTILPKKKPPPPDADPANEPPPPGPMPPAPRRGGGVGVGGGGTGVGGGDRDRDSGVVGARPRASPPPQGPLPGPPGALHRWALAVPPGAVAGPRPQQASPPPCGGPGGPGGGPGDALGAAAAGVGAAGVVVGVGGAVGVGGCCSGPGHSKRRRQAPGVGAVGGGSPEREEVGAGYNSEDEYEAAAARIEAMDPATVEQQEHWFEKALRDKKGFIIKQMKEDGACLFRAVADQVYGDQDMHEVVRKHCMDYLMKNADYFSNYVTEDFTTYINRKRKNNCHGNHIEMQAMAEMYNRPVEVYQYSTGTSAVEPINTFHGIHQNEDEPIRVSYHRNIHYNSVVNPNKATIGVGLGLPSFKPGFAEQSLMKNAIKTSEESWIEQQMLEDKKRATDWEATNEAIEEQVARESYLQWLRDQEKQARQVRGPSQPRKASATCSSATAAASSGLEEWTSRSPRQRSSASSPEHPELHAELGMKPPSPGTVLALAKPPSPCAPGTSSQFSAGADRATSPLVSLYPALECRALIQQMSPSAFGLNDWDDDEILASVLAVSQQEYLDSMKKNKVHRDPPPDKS
Summary of the method: as §1

Measured: log2 ratio of Biotin-Ahx-Ub-VS probe labelling

Cc1cc(Cl)ccc1NC(=O)CCl
active: BAP1 -3.02
inactive: ALG13 -0.00605 | ATXN3 -0.0857 | EIF3F 0.0767 | EIF3H 0.0385 | FAM105A 0.174 | OTUB1 -0.116 | OTUD4 -0.0791 | OTUD5 -0.0787

From the supplement of paper PMC11732987, “Enantioselective OTUD7B fragment discovery through chemoproteomics screening and high-throughput optimisation” (Communications Chemistry, 2025)
